From PubChem
KB-V1 cytotox: kills drug-selected multidrug resistant KB-V1 cells; 400,000 tested, 3.4% active; Potency, µM (series often up to 46.1 µM), most hits filed as cytotoxic; AID 1347076; KB-V1 MDR cells viability, CellTiter-Glo, 72 h; also: nearly all actives have a fitted effect of over 60% in size
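Cytotoxicity toward P-gp-expressing KB-V1 cells was determined as loss of CellTiter-Glo luminescence after 72 h at 37 degrees C. Compounds were tested in quantitative HTS format across a concentration range, with curves fitted to normalized data.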
KB-3-1 cytotox: KB-3-1 parental cell cytotoxicity. KB-3-1 viability, CellTiter-Glo ATP luminescence, 72 h. Potency, µM (series often up to 46.1 µM), actives largely listed as cytotoxic. 400,000 tested, 1.4% active. AID 1347075; also: nearly all actives have a fitted effect of over 60% in size
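Cytotoxicity measured as CellTiter-Glo luminescence after 72 h at 37 C. Compound titrations were pinned onto drug-naive KB-3-1 parental adenocarcinoma cells grown in DMEM with 10% FBS, and normalized data fitted to concentration-response curves.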
MCF10A rerep: inducers of DNA re-replication in MCF 10A breast cells; MCF 10A DNA re-replication, Hoechst nuclear intensity, 48 h; Potency, µM (series often up to 46.1 µM), usual class: activators; 350,000 tested, 2.9% active; AID 624296; also: nearly all actives have a fitted effect of over 50% in size
SW480 rerep: induces DNA re-replication in SW480 colon adenocarcinoma cells | SW480 DNA re-replication, Hoechst DNA content imaging, 48 h | Potency, µM (titrated, usually from 46.1 µM), hits mostly activators | 340,000 tested, 1.8% active | AID 624297; also: nearly all actives have a fitted effect of over 55% in size
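Treated cells incubate 48 hr (37 C, 5% CO2), are stained 40 min with Hoechst, and nuclear fluorescence is enumerated; a rise in nuclei with high DNA signal marks re-replication.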
KCNH2 3.1 inh: blocks the human KCNH2 3.1 channel isoform; activity change, % (tested at about 1.8 µM); U2OS KCNH2 3.1, thallium flux FluxOr; active compounds read low; 340,000 tested, 0.95% active; AID 720553;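 active = maximum activity change below -70%; inconclusive = maximum activity change from -70% to -50%; inactive = maximum activity change above -50%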;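 also: thallium influx rate constant from kinetic fluorescence after stimulation buffer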
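Channel expression came from 3.1 mutant virus (1.77 x 10^8 /mL) applied to suspended U2OS cells for 4 h. Flux was tracked with FluxOr dye plus Red40 quencher, and kinetic rate constants normalized to controls.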
KCNH2 WT inh: KCNH2 (human, wildtype) channel inhibition. activity change, % at 1.84 µM. AID 720551. Q12809. 340,000 tested, 0.37% active. U2OS, BacMam KCNH2, thallium flux FluxOr; active compounds read low;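 active = maximum activity change below -70%; inconclusive = maximum activity change between -70% and -50%; inactive = maximum activity change above -50%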
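U2OS cells transduced with wild-type KCNH2 virus are loaded with FluxOr dye for 45 min, and thallium flux is measured in kinetic reads before and after stimulation buffer. Rate constants are normalized to DMSO controls.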
Hits are given with their value; - = inactive; ? = inconclusive; . = not tested or not shown; ! = a repeat was not active. Most compounds without a hit are left out; they make up all but 7.6% or so of the library. Unless noted, calls follow the shape of the dose curve; as a rule, active = well fitted curve in the direction sought with a large enough effect; inconclusive = small, poorly fitted or top-dose-only effect, or another doubt; inactive = no such curve, though single readings can be large; an effect the other way counts as inactive or inconclusive.

SMILES	KB-V1 cytotox	KB-3-1 cytotox	MCF10A rerep	SW480 rerep	KCNH2 3.1 inh	KCNH2 WT inh
CC(=O)O/C(=C1\CC2C3CC=C4CC(OC(C)=O)CCC4(C)C3CCC2(C)C1=O)C(F)(F)F (stereo not given)	10µM	?	?	-	-	-
O=[N+]([O-])c1oc2ccc3ccccc3c2c1CCO	5.8µM	?	5.2µM	?	-	?
COc1cc2c3cc1Oc1cc(ccc1O)C[C@@H]1c4c(cc(OC)c(O)c4Oc4ccc(cc4)C[C@H]3N(C)CC2)CCN1C	?	-	18µM!	10µM	-	-
CCN(C[C@H]1N[C@@](C)(C(=O)OC)[C@H]2C(=O)N(Cc3ccccc3)C(=O)[C@@H]12)C(=O)Nc1ccccc1	-	-	-	?	-	-
CCN(CC)C1=NC(=[N+](CC)CC)c2ccccc21	-	10µM	?	?	-	-
CCOC(=O)Cn1cc(/C=N/NC(=O)CC#N)c2ccccc21	-	-	-	-	-	-
CCCCCSc1cc(OC)c(CCN(C)C)cc1OC	-	-	-	?	-70	-
O=c1cc(C(F)(F)F)c2cc3c4c(c2o1)CCCN4CCC3	-	-	10µM	?	-109	-72
Ic1ccccc1CN[C@@H]1C2CCN(CC2)[C@@H]1C(c1ccccc1)c1ccccc1	16µM	?	?	-	-75	-
CCC1(O)C(=O)OCc2c1cc1n(c2=O)Cc2cc3c(N)cccc3nc2-1 (stereo not given)	1.5µM	0.21µM	-	?	.	-
CC(=O)O[C@H]1CC[C@H]2[C@@H]3CCC4=CC(=O)CCC4=C3C=C[C@]12C	.	.	-	-	.	.
CCN(CCNc1ccc([N+](=O)[O-])c2cccnc12)S(=O)(=O)c1ccccc1	-	-	-	-	-	-
Cc1cccc2sc(NC(=O)c3cccn(Cc4ccccc4)c3=O)nc12	-	-	.	.	.	.
CSc1ccc(CN2CCN(c3ccccc3C)CC2)cc1	?	-	-	-	-114	-129
CCCCn1nnnc1C(c1cccc2ccccc12)N1CCC2(CC1)C(=O)NCN2c1ccccc1 (stereo not given)	21µM	?	.	.	.	.
Cc1ccc(OP(=O)(NCc2ccccc2)Oc2ccc(C)cc2)cc1	14.6µM	?	?	?	-87.3	-
N#CC1(N2CCCCC2)CCCCC1	.	.	-	-	.	.
CC(C)C(=O)Nc1ccc([N+](=O)[O-])c(C(F)(F)F)c1	?	-	-	-	-	-
O=C1Nc2ccccc2/C1=C/c1cnc[nH]1	?	-	?	?	-	-
CCOC(=O)c1ccc(NC(=O)CSc2nc3c(cc2C#N)N2CCC3CC2)cc1	?	-	.	.	.	.
COc1cc(C(=O)NN=Cc2ccc(N(CCCl)CCCl)cc2)cc(OC)c1OC	-	16µM	16µM	18µM	-	-
NC(Cc1ccc(O)cc1)C(=O)NN=Cc1ccc(N(CCCl)CCCl)cc1 (stereo not given)	-	-	-	?	-	-
CCC(CO)Nc1ccc([N+](=O)[O-])c2cccnc12 (stereo not given)	18.4µM	?	-	-	-	-
Cc1cccc(C(=O)NCCC(=O)NCc2ccccc2F)c1	-	-	?	-	-	-
O=C(NC(=O)c1c(F)cccc1F)Nc1cc(Cl)c(OC(F)(F)C(F)C(F)(F)F)cc1Cl (stereo not given)	.	.	-	-	.	.
SMILES	KB-V1 cytotox	KB-3-1 cytotox	MCF10A rerep	SW480 rerep	KCNH2 3.1 inh	KCNH2 WT inh
CCc1ccc(OCC(=O)N2CCN(CCc3ccncc3)CC2)cc1	-	-	.	.	.	.
Cc1ccccc1NC(=O)Cc1nc(COC(=O)Cc2ccccc2)cs1	?	-	-	-	-	-
N#CC1c2ccccc2-n2nncc2CN1Cc1cc(Cl)cc(Cl)c1 (stereo not given)	?	5.8µM	6.5µM	?	-	-
O=C(Nc1ccc2c(c1)OCO2)c1cccn(Cc2ccc(F)cc2)c1=O	-	-	.	.	.	.
COc1cc(OC)c(/C=C2\C(=O)Nc3ccccc32)c(OC)c1	8.2µM	4.1µM	5.2µM	12µM	-	-
CC12CCC3C(CCC4(O)CC(O)CCC34C=O)C1(O)CCC2C1=CC(=O)OC1 (stereo not given)	?	1.3µM	?	?	-	-
